TDP1 inh: qHTS Assay for Inhibitors of Tyrosyl-DNA Phosphodiesterase (TDP1); Tyrosyl-DNA phosphodiesterase 1 (Homo sapiens), Q9NUW8; recombinant TDP1, AlphaScreen DNA substrate cleavage; Potency, µM (highest dose often 130 µM), actives largely listed as inhibitors; hit rate 0.28% among 350,000; also: nearly all actives have a fitted effect of over 40% in size
Target sequence (Q9NUW8 whole entry, looked up): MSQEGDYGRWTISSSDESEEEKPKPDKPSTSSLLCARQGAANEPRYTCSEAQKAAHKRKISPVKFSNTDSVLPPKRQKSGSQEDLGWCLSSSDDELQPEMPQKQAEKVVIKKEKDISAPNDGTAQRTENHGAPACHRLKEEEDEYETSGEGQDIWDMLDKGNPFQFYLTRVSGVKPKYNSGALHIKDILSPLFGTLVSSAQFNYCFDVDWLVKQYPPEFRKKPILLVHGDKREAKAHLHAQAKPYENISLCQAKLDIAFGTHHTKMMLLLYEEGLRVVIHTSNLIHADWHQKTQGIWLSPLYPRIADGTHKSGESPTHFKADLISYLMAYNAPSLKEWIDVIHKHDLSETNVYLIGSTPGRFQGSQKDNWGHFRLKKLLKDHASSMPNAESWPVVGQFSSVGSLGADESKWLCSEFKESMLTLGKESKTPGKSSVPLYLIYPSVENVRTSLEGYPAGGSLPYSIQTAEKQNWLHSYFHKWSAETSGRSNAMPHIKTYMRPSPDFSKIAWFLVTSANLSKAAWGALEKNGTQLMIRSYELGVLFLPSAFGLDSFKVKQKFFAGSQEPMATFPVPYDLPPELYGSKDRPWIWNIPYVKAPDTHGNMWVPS
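Tdp1 1 nM final; 15 min RT w/ cpd; substrate 15 nM, 5 min; beads 10 ug/ml, 10 min; AlphaScreen read. Neg ctrl: no enzyme.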
uPA generation: qHTS for Inhibitors of Cell Surface uPA Generation | hit rate 0.31% among 330,000 | cell surface uPA generation assay, qHTS | Potency, µM (titrated, usually from 38.3 µM), hits mostly inhibitors | AID 540303, 2011; active = well fitted inhibition curve with a large enough effect; inconclusive = small, poorly fitted or top-dose-only effect; inactive = no such curve, though single readings can be large or run the other way; tested in mouse RAW 264.7 cells; also: nearly all actives have a fitted effect of over 55% in size
DT40 TDP1 no CPT: qHTS for Inhibitors of human tyrosyl-DNA phosphodiesterase 1 (TDP1): qHTS in cells in absence of CPT; DT40 Tdp1-/- hTDP1 cells, no CPT, ATP luminescence, 48 h; Potency, µM (top dose mostly 46.2 µM), most hits filed as inhibitors; hit rate 15% among 420,000; AID 686978, 2013; also: nearly all actives have a fitted effect of over 55% in size
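Seeded 400 DT40-hTDP1 cells/well (vehicle DMSO, no 20 nM CPT); pinned compounds; ≥48 hr at 37 °C; CellTiter-Glo luminescence as viability measure.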
DT40 TDP1 CPT: qHTS for Inhibitors of human tyrosyl-DNA phosphodiesterase 1 (TDP1): qHTS in cells in presence of CPT. chicken DT40 Tdp1-/-;hTDP1 cells + 20 nM CPT, ATP luminescence, 48 h. Potency, µM (doses to about 46.2 µM), hits mostly inhibitors. hit rate 12% among 420,000. AID 686979, 2013; also: nearly all actives have a fitted effect of over 55% in size
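Chicken DT40 Tdp1-/- cells stably complemented with human TDP1 were seeded at 400 cells/well in medium containing 20 nM camptothecin, exposed to pin-transferred compounds, and grown at 37 °C for at least 48 hr. Viability was read as ATP luminescence.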
miR-21 reporter: qHTS Assay for Modulators of miRNAs and/orActivators of miR-21; 340,000 tested, under 10 active; Potency, µM (top dose mostly 38.3 µM), actives largely listed as activators; HeLa miR-21 FLuc reporter, luciferase, 48 h;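 also: miR-21 action dims this reporter so a rising signal means less miR-21 action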
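Compounds were titrated across several concentrations (up to approximately 40 uM) and incubated 48 hours with HeLa miR-21-FLuc reporter cells (miR-21 target sequence downstream of FLuc, endogenous miR-21). Readout was firefly luciferase luminescence after lytic detection reagent.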
Numbers stand for hits; [ ] = another dose, or the depositor's remark. Only some compounds are listed: those with a hit (about 16% of all), similar ones and a draw of the others. Unless noted, calls follow the shape of the dose curve; as a rule, active = well fitted curve in the direction sought with a large enough effect; inconclusive = small, poorly fitted or top-dose-only effect, or another doubt; inactive = no such curve, though single readings can be large; an effect the other way counts as inactive or inconclusive.

What do the screens show for `COc1c(Cl)cc(Cl)cc1C(=O)Nc1ccc(CN2CCOCC2)cc1`?
uPA generation: inactive; DT40 TDP1 no CPT: inconclusive; DT40 TDP1 CPT: 16µM; miR-21 reporter: inactive

What do the screens show for `O=C(OCc1cc2ccccc2[nH]c1=O)c1cccs1`?
TDP1 inh: inactive; uPA generation: inactive; DT40 TDP1 no CPT: inconclusive; DT40 TDP1 CPT: inactive; miR-21 reporter: inactive

Results for O=C(CN1CCC(NC(=O)c2ccccc2F)CC1)Nc1ccc2c(c1)OCCO2 ?
TDP1 inh: inactive; uPA generation: inactive; DT40 TDP1 no CPT: inactive; DT40 TDP1 CPT: inactive; miR-21 reporter: inactive

How did CN(C)C(=O)COc1ccc(C(=O)/C=C/c2cccnc2)cc1 do in these assays?
TDP1 inh: inactive[0.0935 µM]; uPA generation: inactive; DT40 TDP1 no CPT: 13µM; DT40 TDP1 CPT: 16.4µM; miR-21 reporter: inactive

How did COC(=O)CN1C(=O)C(O)(CC(=O)c2ccc(F)cc2)c2ccccc21 (stereo unspecified) do in these assays?
DT40 TDP1 no CPT: inconclusive; DT40 TDP1 CPT: inconclusive; miR-21 reporter: inactive

Results for O=C1/C(=C/c2cccnc2)SC(=S)N1C1CCS(=O)(=O)C1 (stereo unspecified) ?
TDP1 inh: inactive; uPA generation: inactive; DT40 TDP1 no CPT: 9.2µM; DT40 TDP1 CPT: 10µM; miR-21 reporter: inactive

What do the screens show for `Cc1cccc(C)c1NC(=O)c1oc2ccc3c(c2c1C)C(=O)CC(C)(C)O3`?
TDP1 inh: inactive; DT40 TDP1 no CPT: inconclusive; DT40 TDP1 CPT: 16.4µM; miR-21 reporter: inactive

How did CC(C)(C)OC(=O)N1CCC(CC2CC(c3cccc(Br)c3)=NO2)(C(=O)NCC2CCCCC2)CC1 (stereo unspecified) do in these assays?
uPA generation: inactive; DT40 TDP1 no CPT: 16.4µM; DT40 TDP1 CPT: inconclusive; miR-21 reporter: inactive

What do the screens show for `O=C(N/N=C/c1cc([N+](=O)[O-])ccc1O)NC12CC3CC(CC(C3)C1)C2`?
TDP1 inh: inactive; uPA generation: inactive; DT40 TDP1 no CPT: inconclusive; DT40 TDP1 CPT: inconclusive; miR-21 reporter: inactive

How did COc1ccc(N2CCN(C(c3ccccc3)c3nnnn3Cc3ccccc3)CC2)cc1 (stereo unspecified) do in these assays?
DT40 TDP1 no CPT: 15.8µM; DT40 TDP1 CPT: inconclusive

Results for O=C(COc1ccc(Cl)cc1)Nc1cccc(S(=O)(=O)NCc2ccco2)c1 ?
TDP1 inh: inactive; uPA generation: inactive; DT40 TDP1 no CPT: inactive; DT40 TDP1 CPT: inactive

What do the screens show for `CCc1ccc(Sc2cc(C(=O)NCCN3CCOCC3)c3ccccc3n2)cc1`?
TDP1 inh: inactive; uPA generation: inactive; DT40 TDP1 no CPT: 15µM; DT40 TDP1 CPT: inconclusive; miR-21 reporter: inactive

How did CN(Cc1cn(Cc2ccc(Cl)cc2)nn1)C1CN(Cc2cn(Cc3ccc(Cl)cc3)nn2)S(=O)(=O)C1 (stereo unspecified) do in these assays?
DT40 TDP1 no CPT: 13µM; DT40 TDP1 CPT: 18µM

What do the screens show for `C=CCNCC(=O)Nc1sc2c(c1C(=O)Nc1ccc(OC)cc1OC)CCC2`?
TDP1 inh: inactive; uPA generation: inactive; DT40 TDP1 no CPT: inconclusive; DT40 TDP1 CPT: inconclusive; miR-21 reporter: inactive

What do the screens show for `COc1ccccc1N1CCN(c2nc(CNC(=O)c3sc(C)nc3C)nc3ccccc23)CC1`?
DT40 TDP1 no CPT: 5.2µM; DT40 TDP1 CPT: 6.5µM

What do the screens show for `COc1ccc(-n2nnnc2C(CCc2ccccc2)N2CCN(C/C=C/c3ccccc3)CC2)cc1` (stereo unspecified)?
DT40 TDP1 no CPT: 16µM; DT40 TDP1 CPT: inconclusive

How did CC1Oc2ccccc2N(CC(=O)Nc2ccccc2F)C1=O (stereo unspecified) do in these assays?
TDP1 inh: inactive; uPA generation: inactive; DT40 TDP1 no CPT: inactive; DT40 TDP1 CPT: inactive; miR-21 reporter: inactive

How did O=C(N/N=C/c1cccnc1)c1ccc2ccccc2c1O do in these assays?
TDP1 inh: inactive; uPA generation: inconclusive; DT40 TDP1 no CPT: inactive; DT40 TDP1 CPT: inactive; miR-21 reporter: inactive

How did CC(=O)Oc1ccc2ccc3ccc(C(C)=O)cc3c2c1 do in these assays?
uPA generation: inactive; DT40 TDP1 no CPT: 18µM; DT40 TDP1 CPT: inconclusive

Results for Cc1cc(C)n2nc(SCc3cccc(S(=O)(=O)N(C)C)c3)nc2n1 ?
uPA generation: inactive; DT40 TDP1 no CPT: 14.6µM; DT40 TDP1 CPT: inconclusive; miR-21 reporter: inactive

Results for Cc1cc(NC(=O)CSc2ccc(-c3nc4cc(C)c(C)cc4[nH]3)cn2)no1 ?
DT40 TDP1 no CPT: inconclusive; DT40 TDP1 CPT: inconclusive; miR-21 reporter: inactive

What do the screens show for `CN(C)c1nc(C#N)nc(N2CCOCC2)n1`?
TDP1 inh: inactive; uPA generation: inactive; DT40 TDP1 no CPT: inconclusive; DT40 TDP1 CPT: inconclusive; miR-21 reporter: inactive

How did CC12CC(c3ccccc3O1)C(C(=O)N1CCOCC1)C(=O)N2 (stereo unspecified) do in these assays?
TDP1 inh: inactive; uPA generation: inactive; DT40 TDP1 no CPT: inactive; DT40 TDP1 CPT: inactive; miR-21 reporter: inactive

Results for CS(=O)(=O)N1CCN(c2ccnc3cc(Cl)ccc23)CC1 ?
TDP1 inh: inactive; uPA generation: inactive; DT40 TDP1 no CPT: inconclusive; DT40 TDP1 CPT: inactive; miR-21 reporter: inactive

What do the screens show for `Cc1ccc(C)c(NC(=S)N2CCN(Cc3ccccc3)CC2)c1`?
TDP1 inh: inactive; uPA generation: inactive; DT40 TDP1 no CPT: inactive; DT40 TDP1 CPT: inconclusive; miR-21 reporter: inactive

What do the screens show for `O=C(COc1ccccc1/C=C1\SC(=S)NC1=O)Nc1ccc(F)cc1`?
TDP1 inh: inactive; uPA generation: inactive; DT40 TDP1 no CPT: 10µM; DT40 TDP1 CPT: inconclusive

What do the screens show for `COc1ccc(C2c3c(ncn(CCCc4ccccc4)c3=N)Oc3ccc4ccccc4c32)cc1OC` (stereo unspecified)?
TDP1 inh: inactive

How did O=C(Nc1cc(Cl)cc(Cl)c1)c1coc(=O)c(Br)c1 do in these assays?
uPA generation: inactive; DT40 TDP1 no CPT: 12µM; DT40 TDP1 CPT: 1.6µM; miR-21 reporter: inactive

How did O=C(CNc1cc(S(=O)(=O)N2CCCC2)ccc1OCC(F)(F)F)Nc1ccc(SC(F)F)cc1 do in these assays?
TDP1 inh: inactive; uPA generation: inactive; DT40 TDP1 no CPT: 3.7µM; DT40 TDP1 CPT: 1.8µM; miR-21 reporter: inconclusive

How did CC(C)(C)NC(=O)CSc1nsc(SCC(=O)NC(C)(C)C)c1C#N do in these assays?
TDP1 inh: inactive; uPA generation: inactive; DT40 TDP1 no CPT: 16.4µM; DT40 TDP1 CPT: 23.1µM; miR-21 reporter: inactive

Results for COCc1c(C(=O)OCc2nc3ccsc3c(=O)[nH]2)oc2ccccc12 ?
TDP1 inh: inactive; uPA generation: inactive; DT40 TDP1 no CPT: inactive; DT40 TDP1 CPT: inactive
